Experimental data reported in PubChem BioAssay (NCATS).
Records with an inconclusive call do not appear. The source made the active and inactive calls. Unless noted, the call rests on the fitted dose curve; in most records, active means well fitted curve in the direction sought with a large enough effect; inconclusive means small, poorly fitted or top-dose-only effect, or another doubt; inactive means no such curve, though single readings can be large; an effect the other way counts as inactive or inconclusive.

How the values were obtained:
[1] = molecular target: Muscarinic acetylcholine receptor M1 (Rattus norvegicus) (UniProt P08482); assay: qHTS Assay for Antagonists of Acetylcholine Muscarinic M1 Receptor: Measurement of IP-One Response (AID 944); further: nearly all actives have a fitted effect of over 75% in size
Chain of Muscarinic acetylcholine receptor M1 (Rattus norvegicus) (P08482 whole entry, looked up): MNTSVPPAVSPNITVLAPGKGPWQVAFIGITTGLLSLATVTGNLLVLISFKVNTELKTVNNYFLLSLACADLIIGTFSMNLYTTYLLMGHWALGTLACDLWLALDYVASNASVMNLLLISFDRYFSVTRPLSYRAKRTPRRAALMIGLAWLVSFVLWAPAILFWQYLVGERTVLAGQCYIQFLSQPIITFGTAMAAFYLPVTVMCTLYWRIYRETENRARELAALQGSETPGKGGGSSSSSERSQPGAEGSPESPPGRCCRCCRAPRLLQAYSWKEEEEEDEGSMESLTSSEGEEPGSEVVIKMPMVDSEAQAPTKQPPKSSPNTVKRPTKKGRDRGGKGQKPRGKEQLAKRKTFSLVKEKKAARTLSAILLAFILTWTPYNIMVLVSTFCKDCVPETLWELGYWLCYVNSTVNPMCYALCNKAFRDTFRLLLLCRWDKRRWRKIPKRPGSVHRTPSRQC
How it was run: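 Antagonist mode with rat M1 receptor transfected into CHO cells. Compound is added first for 10 min, carbachol at its EC80 follows for 30 min, and lysis reagents then allow TR-FRET detection of accumulated IP1.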

[2] = molecular target: Pyruvate kinase (Leishmania mexicana) (UniProt Q27686); assay: qHTS Validation Assay for Inhibitors of Leishmania Mexicana Pyruvate Kinase (AID 945)
Chain of Pyruvate kinase (Leishmania mexicana) (Q27686 2-499 E452W): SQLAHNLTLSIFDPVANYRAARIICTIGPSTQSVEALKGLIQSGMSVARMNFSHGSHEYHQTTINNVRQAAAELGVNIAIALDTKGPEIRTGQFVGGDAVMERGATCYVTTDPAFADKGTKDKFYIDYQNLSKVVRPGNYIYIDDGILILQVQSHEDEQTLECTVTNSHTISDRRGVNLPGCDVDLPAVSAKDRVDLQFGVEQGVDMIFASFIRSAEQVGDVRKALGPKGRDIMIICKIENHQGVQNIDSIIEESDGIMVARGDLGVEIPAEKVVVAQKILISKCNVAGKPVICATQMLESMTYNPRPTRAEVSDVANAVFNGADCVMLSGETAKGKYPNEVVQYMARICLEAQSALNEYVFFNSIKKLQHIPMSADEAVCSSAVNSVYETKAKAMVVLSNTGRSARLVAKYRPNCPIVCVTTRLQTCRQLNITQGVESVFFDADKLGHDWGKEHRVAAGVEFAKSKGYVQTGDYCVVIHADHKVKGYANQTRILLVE
How it was run: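 Eight-point qHTS titrations in triplicate, data normalized to DMSO neutral control. Reaction: 0.2 nM LmPYK E451W mutant, 0.5 mM PEP, 0.1 mM ADP, 7 mM MgCl2, pH 7.2, one hour at room temperature; luminescent ATP detection.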

[3] = molecular target: Pyruvate kinase PKM (Homo sapiens) (UniProt P14618); assay: qHTS Assay for Activators of Human Muscle Pyruvate Kinase (AID 954; active means well fitted curve in the direction sought with a large enough effect, not every such curve was filed as active)
Chain of Pyruvate kinase PKM (Homo sapiens) (P14618 whole entry, looked up): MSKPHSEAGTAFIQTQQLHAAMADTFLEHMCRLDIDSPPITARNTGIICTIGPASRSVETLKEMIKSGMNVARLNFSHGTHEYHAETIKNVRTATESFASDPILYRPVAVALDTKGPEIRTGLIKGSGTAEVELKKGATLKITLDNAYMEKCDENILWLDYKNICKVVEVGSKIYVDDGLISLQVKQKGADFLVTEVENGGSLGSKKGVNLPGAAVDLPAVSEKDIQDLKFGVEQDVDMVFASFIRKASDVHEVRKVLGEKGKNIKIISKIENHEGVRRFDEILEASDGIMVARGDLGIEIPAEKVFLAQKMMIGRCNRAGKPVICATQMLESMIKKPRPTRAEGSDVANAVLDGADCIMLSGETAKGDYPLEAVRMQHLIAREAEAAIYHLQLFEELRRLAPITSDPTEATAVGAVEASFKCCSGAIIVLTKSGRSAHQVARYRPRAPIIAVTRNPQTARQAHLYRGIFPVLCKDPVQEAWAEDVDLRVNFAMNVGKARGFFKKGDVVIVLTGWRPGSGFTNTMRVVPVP
How it was run: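 ATP production by PKM2 detected via luciferase luminescence after 1 h room-temperature reaction (0.1 nM enzyme, PEP at Km 0.5 mM, ADP 0.1 mM, pH 7.2 imidazole buffer). Inhibition scaled to no-enzyme control; activation referenced to 0.3 nM enzyme wells.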

[4] = Cell Viability - LYMP2-001 (AID 921);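 further: series mostly up to about 92 µM; cells exposed to compound for 24 h at 37 °C; nearly all actives have a fitted effect of over 70% in size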
How it was run: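 Human lymphoblastoid LYMP2-001 cells, 2500 per well, in complete medium, treated 24 h at 37 C. Viability from cellular ATP by CellTiter-Glo luminescence; AC50 from Hill-equation fits of qHTS concentration-response.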

[5] = MultiTox-Fluor Cytotoxicity Assay - LYMP1-001 - Dead Cells (AID 946)
How it was run: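 Cytotoxicity as increased dead-cell protease fluorescence (bis-AAF-R110, 485/520 nm), read 60 min after MultiTox-Fluor reagent. Human lymphoblastoid line exposed 16 h; Hill-fitted AC50, with DMSO as 0% and 15 uM tetraoctylammonium bromide as 100%.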

[6] = MultiTox-Fluor Cytotoxicity Assay - LYMP1-001 - Live Cells (AID 947)
[7] = Cell Viability - LYMP1-002 - Assay at 16 hr (AID 948)
How it was run: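 LYMP1-002 human lymphoblastoid cells, 2500/well, were treated with compounds for 16 hr at 37 C in complete medium. Viability was read as intracellular ATP by CellTiter-Glo luminescence, and AC50 was derived from a Hill fit to concentration-response data.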

[8] = MultiTox-Fluor Cytotoxicity Assay - LYMP1-002 - Live Cells (AID 955)
From the text: NIH Chemical Genomics Center [NCGC]
NIH Molecular Libraries Screening Centers Network [MLSCN]
National Institutes of Environmental Health Sciences [NIEHS]
National Toxicology Program [NTP]
We have developed a 1536-well cell-based assay for quantitative high throughput screening (qHTS) against a number of cell lines to determine in vitro cytotoxicity of small molecules. This particular assay uses a human lymphoblastoid cell line (LYMP1-002) purchased from Coriell Institute.
NCGC Assay Protocol Summary:
The MultiTox-Fluor Cytotoxicity Assay (Promega) is a homogeneous method to simultaneously measure the relative number of live and dead cells in culture by detecting changes in cell membrane integrity. There are two fluorogenic peptide substrates in the assay reagent. Viable cells are determined when the cell-permeant substrate (GF-AFC) enters the cell and is cleaved by protease from live cells resulting in liberated fluorophore. […] The dead cells are determined by using fluorogenic cell-impermeant peptide substrate (bis-AAF-R110) which cleaved by dead cell proteases leaking from damaged cell membrane.
Using the MultiTox-Fluor Cytotoxicity Assay, the relative number of live cells was measured in the lymphoblastoid cell line with complete culture medium following compound treatment for 16 hours. […] AC50 values were determined from concentration-response data modeled with the standard Hill equation. […]

[9] = MultiTox-Fluor Cytotoxicity Assay - LYMP1-002 - Dead Cells (AID 960); further: nearly all actives have a fitted effect of over 60% in size
How it was run: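 Cells were plated, rested 5 hr, then treated with compound dilution series for 16 hr at 37 C. After adding substrate reagent and 60 min at room temperature, dead-cell protease fluorescence gave concentration-response curves fitted by the Hill equation.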

[10] = MultiTox-Fluor Cytotoxicity Assay - LYMP1-003 - Dead Cells (AID 961); further: nearly all actives have a fitted effect of over 70% in size
How it was run: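 Dead-cell protease release, detected as bis-AAF-R110 fluorescence at 485/520 nm, was measured in LYMP1-003 cells after 16 h compound treatment at 37 C. AC50 values came from Hill-modeled qHTS curves normalized to DMSO (0%) and 15 uM tetraoctylammonium bromide (100%).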

Measured: outcome

COc1ccc2c(c1OC)C(=O)OC2[C@H]1c2c(cc3c(c2OC)OCO3)CCN1C (stereo partly specified)
inactive: [1] | [2]

CN(C)CC[C@H](c1ccc(Cl)cc1)c1ccccn1
inactive: [2] | [3]

Cc1cc(O)c2c(c1)C(=O)c1cccc(O)c1C2=O
inactive: [4] | [5] | [6] | [7] | [8] | [9] | [10]
